Source: PubChem BioAssay
Most compounds without a hit are left out; they make up all but 7.6% or so of the library.
Giardia kill – kills Giardia lamblia. activity change, % at 7.66 µM, hits read low. hit rate 0.15% among 340,000. Giardia lamblia trophozoite viability; in the data active = activity change below about -80%; inconclusive = between about -30% and that limit;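 note: parasites exposed to compound for two days anaerobically before the ATP read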
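Trophozoite viability was measured as ATP-dependent luminescence, read 15-30 min after reagent addition. Before that, parasites at 100 cells/well were exposed to compounds for 48 h, anaerobically, at 37 deg C.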
p53 reactivator – re-activators of mutant p53 | H1299 p53-A138V BP100-luciferase reporter, luminescence, 24 h | Potency, µM (top dose mostly 92.2 µM), actives largely listed as activators | hit rate 0.063% among 320,000 | AID 504706; note: nearly all actives have a fitted effect of over 45% in size
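H1299 (p53-null), stable ts p53-A138V + BP100-Luc; 1000 cells/well, Opti-MEM/10% FBS; cpd 4 pt, 1:5; 24 h, 37 deg C, 5% CO2; detection reagent 10 min RT; luminescence.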
VP16 counter – Gal4-VP16 reporter inhibition counter-screen; hit rate 3.5% among 310,000; Potency, µM (series often up to 53.6 µM), most hits filed as inhibitors; Drosophila S2 Gal4-VP16 UAS-luciferase, luminescence, 20 h;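 note: Gal4-VP16 expression switched on by copper sulfate through the metallothionein promoter; nearly all actives have a fitted effect of over 50% in size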
ELG1 repair inh – blocks ELG1-dependent DNA repair in HEK293T cells. HEK293T ELG1-luciferase reporter, luminescence, 16 h; DNA damage induced by 5-fluorouridine. Potency, µM (highest dose often 46.1 µM), usual class: inhibitors. hit rate 2.3% among 330,000; note: nearly all actives have a fitted effect of over 55% in size
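Luminescence from the luciferase reporter, measured 30 min after ONE-Glo reagent at room temperature, was the read-out. Beforehand, 2,000 cells per well were exposed for 16 hr at 37 °C to 5-fluorouridine together with compound or vehicle.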
RORg inh – inhibitors of mouse ROR gamma transcriptional activity. Potency, µM (top dose mostly 53.6 µM), hits mostly inhibitors. AID 2551. Drosophila S2 Gal4-RORgamma UAS-luciferase reporter, 20 h. P51450. hit rate 5.4% among 310,000; note: nearly all actives have a fitted effect of over 60% in size
Target sequence (P51450 whole entry, looked up, the tested form may be a part): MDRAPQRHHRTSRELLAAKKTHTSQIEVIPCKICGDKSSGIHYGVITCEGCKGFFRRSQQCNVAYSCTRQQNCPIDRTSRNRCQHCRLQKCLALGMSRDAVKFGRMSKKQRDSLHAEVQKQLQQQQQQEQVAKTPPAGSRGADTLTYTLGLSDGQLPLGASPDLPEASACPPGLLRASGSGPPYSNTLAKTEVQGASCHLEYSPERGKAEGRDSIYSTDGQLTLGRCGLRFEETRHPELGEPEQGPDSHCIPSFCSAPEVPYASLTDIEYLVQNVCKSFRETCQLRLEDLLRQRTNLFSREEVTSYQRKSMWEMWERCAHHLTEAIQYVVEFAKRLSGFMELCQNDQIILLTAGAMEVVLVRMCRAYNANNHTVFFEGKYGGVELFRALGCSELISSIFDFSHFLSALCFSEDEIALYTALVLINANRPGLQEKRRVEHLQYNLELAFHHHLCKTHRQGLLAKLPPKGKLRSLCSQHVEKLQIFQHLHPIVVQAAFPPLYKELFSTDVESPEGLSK
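Drosophila Schneider cells stably carrying a metallothionein-driven Gal4 DBD–ROR gamma fusion and a UAS-Photinus luciferase reporter were exposed to compound for 1 hr, then induced with copper sulfate (700 uM final) for 20 hr at ambient temperature before luminescence reading.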
BRCA1 expr up – activators of BRCA1 expression; MCF7-BRCA1-FFLuc reporter, luminescence, 48 h; response scale: scaled: vehicle 0%, 10 µM genistein 100%; Potency, µM (titrated, usually from 46.1 µM), actives largely listed as activators; hit rate 1.1% among 380,000; note: nearly all actives have a fitted effect of over 80% in size
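MCF7-BRCA1-FFLuc cells, 2000/well in phenol-red-free MEM, attached 2 h then treated 48 h at 37 C. Luciferase luminescence read 15 min after reagent; normalized to genistein maximum activation (10microM) and DMSO, concentration-response fitted.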
Of the large screens only hits and unclear results are named; the others gave an inactive call; ! = not active in a repeat. Unless noted, calls come from the whole dose curve; as a rule, active = well fitted curve in the direction sought with a large enough effect; inconclusive = small, poorly fitted or top-dose-only effect, or another doubt; inactive = no such curve, though single readings can be large; an effect the other way counts as inactive or inconclusive.

Fc1cccc(NC(=S)NNc2ccccc2)c1	VP16 counter 2.2µM, RORg inh 1.3µM
Nc1nc(Cl)cc(NCCc2ccc(O)cc2)n1	RORg inh inconclusive
COc1ccc(Cl)cc1NC(=O)c1ccco1	none
CC1CC(C)(C)NC(=S)N1CCCC(=O)NCc1ccccc1 (configuration not stated)	RORg inh inconclusive
CCCCc1ccc(NC(=S)NCCO)cc1	RORg inh inconclusive
CCCSc1nnc(NC(=O)c2nc(SC)ncc2Cl)s1	RORg inh 13µM
CCc1cccc(CC)c1NC(=S)NCCc1ccc(O)c(O)c1	RORg inh 12.6µM
O=C(CCc1ccccc1)Nc1cc2c3c(c1)CCC(=O)N3CCC2	none (no result: VP16 counter, RORg inh)
O=C(Nc1nnc(-c2ccc(Cl)cc2)o1)C1=COCCO1	VP16 counter 1.8µM, ELG1 repair inh inconclusive, RORg inh 2.5µM
COc1ccccc1CNC(=O)[C@@H]1CCCN1S(=O)(=O)c1ccc(Cl)cc1	none
Cc1ccc(/C=N/NC(=O)c2ccoc2C)o1	p53 reactivator inconclusive, ELG1 repair inh inconclusive
Cc1ccc(-c2[nH][nH]c(=O)c(=O)c2N=Nc2ccccc2)cc1	Giardia kill -92
CCOC(=O)c1ccc(NC(=S)NCCC2=CCCCC2)cc1	VP16 counter 3.16µM, RORg inh 2.82µM
Cc1[nH]c2ccccc2c1/C=C/c1nc2ccccc2c(=O)n1CCO	ELG1 repair inh 1.8µM, RORg inh inconclusive
O=C(CCl)Nc1cccc(Oc2ccccc2)c1	VP16 counter inconclusive, RORg inh 10µM
COc1ccc(/C=N/n2c(-c3ccccc3)n[nH]c2=S)cc1	VP16 counter 4.5µM, RORg inh 5.6µM (no result: p53 reactivator)
Oc1ccc(N=Nc2nc(-c3ccccc3)c(-c3ccccc3)[nH]2)cc1	VP16 counter inconclusive, ELG1 repair inh inconclusive, RORg inh 13µM
Oc1ccc(NC(=S)N=Nc2c(O)[nH]c3ccccc23)cc1	ELG1 repair inh inconclusive, RORg inh inconclusive
Cc1ccc(C)c(NC(=S)NC(C)C(c2ccccc2)N2CCN(C)CC2)c1 (configuration not stated)	RORg inh 12.6µM
CCCCN1C(=O)c2ccc(C(=O)Nc3c(N)n(CCCC)c(=O)n(C)c3=O)cc2C1=O	none
O=C(CSCc1ccccc1Cl)NNC(=S)Nc1ccccc1	RORg inh 15.8µM
CCN(Cc1ccccc1)S(=O)(=O)c1ccc(C(=O)Nc2nnc(C3CC3)o2)cc1	p53 reactivator inconclusive, VP16 counter 0.56µM, ELG1 repair inh 12µM
Cc1ccc(-n2c(-c3cccc(C)c3)n[nH]c2=S)cc1	VP16 counter 7.1µM, RORg inh 3.2µM
COc1ccc(/C=C/c2ccc3cccc(O)c3n2)cc1Br	p53 reactivator inconclusive, VP16 counter 3.2µM, ELG1 repair inh inconclusive, RORg inh 2µM
Cc1ccc2c(Cl)cc(Cl)c(OCC(=O)N3CCCC3)c2n1	VP16 counter inconclusive, RORg inh 14µM
O=C(COC(=O)c1ccc(Br)o1)c1ccc(S(=O)(=O)N2CCCCC2)cc1	none (no result: VP16 counter, RORg inh)
C=C1CC[C@H](O)C/C1=C/C=C1\CCC[C@]2(C)[C@@H]([C@H](C)CCCC(C)(C)O)CC[C@@H]12	VP16 counter 11.2µM!, RORg inh inconclusive (no result: Giardia kill, p53 reactivator, ELG1 repair inh, BRCA1 expr up)
CN1C(=O)NC(c2ccccc2)(C(F)(F)F)S/C1=C(/C#N)c1nnc(N2CCOCC2)n1-c1ccccc1 (configuration not stated)	VP16 counter inconclusive, RORg inh 14µM
CN(CCc1ccccn1)C(=O)CC1C(=O)NCCN1Cc1cccc(F)c1 (configuration not stated)	none
Cc1oc(-c2ccccc2F)nc1CS(=O)(=O)CC(=O)NCCN1CCCC1	none
CCOC(=O)CN(C(=O)COc1nc(-c2ccccc2)cc(C)c1C#N)c1ccccc1	none
